HEK293 cAMP cs – raises cAMP in parental HEK293 cells, TSHR agonist counter-screen | Potency, µM (highest dose often 57.1 µM), without a hit: at the highest dose activation, hits mostly activators | parental HEK293 CNG cAMP sensor, membrane potential fluorescence | 2.5% of 73,000 active; note: % of control where 0% means no effect; nearly all actives have a fitted effect of over 55% in size
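Parental HEK 293 cells stably expressing a modified CNG channel (no TSHR) report cAMP rise as membrane depolarization. Membrane potential dye with 100 uM RO 20-1724 was loaded for 60 min at room temperature, then compound added for 30 min; fluorescence read at 590 nm.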
TSHR agonist – agonists of human thyroid stimulating hormone receptor; P16473; HEK293-CNG-TSHR cells (CNG channel as cAMP sensor), membrane potential dye, cAMP; Potency, µM (series often up to 57.1 µM), for the others: at the top dose activation, actives largely listed as activators; 0.48% of 73,000 active; active = well fitted activation curve with a large enough effect in the main read-out, with a control signal flat, not every such curve was filed as active; inconclusive = small, poorly fitted or top-dose-only effect, or a change in a side signal; inactive = no such curve, though single readings can be large or run the other way; % of control where 0% means no effect;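 note: the control signal comes from parental cells without the receptor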
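HEK 293 cells stably expressing TSHR and a cAMP-gated CNG channel; parental CNG-only cells as counterscreen. Cells preloaded 60 min with membrane potential dye plus 100 uM RO 20-1724, then compound 30 min; fluorescence read at 590 nm.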
15-hLO inh – inhibitors of human 15-lipoxygenase (ALOX15); 1.4% of 74,000 active; purified 15hLO-1, xylenol orange hydroperoxide absorbance; Potency, µM (highest dose often 57.1 µM), without a hit: at the highest dose activity change, negative = inhibition, actives largely listed as inhibitors; P16050; note: % is set by controls: 0 for no effect and ±100 for the full control effect; nearly all actives have a fitted effect of over 55% in size
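Quantitative HTS in 25 mM Hepes pH 7.5 containing 0.01% Triton X-100: human 15hLO-1 at 40 nM, arachidonic acid at 50 uM, 6 min turnover. Product quantified via ferrous oxidation/xylenol orange, 573:405 nm absorbance ratio.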
Caspase-1 inhib – caspase-1 (human) inhibition, allosteric or competitive | P29466 | Caspase-1 enzyme, Ac-WEHD-AFC fluorogenic rate | Potency, µM (highest dose often 57.5 µM), for the others: at the top dose activity change, negative = inhibition, hits mostly inhibitors | 0.03% of 75,000 active | AID 900;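 note: plate controls were vehicle for no effect and no substrate for full effect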
Target sequence (P29466 120-297 limits assumed): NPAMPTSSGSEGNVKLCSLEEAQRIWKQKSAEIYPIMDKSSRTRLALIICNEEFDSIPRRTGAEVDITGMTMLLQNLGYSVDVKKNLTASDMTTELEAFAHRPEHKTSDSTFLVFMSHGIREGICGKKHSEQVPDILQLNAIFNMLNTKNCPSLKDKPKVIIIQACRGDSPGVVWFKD
Target sequence (P29466 317-404 limits assumed): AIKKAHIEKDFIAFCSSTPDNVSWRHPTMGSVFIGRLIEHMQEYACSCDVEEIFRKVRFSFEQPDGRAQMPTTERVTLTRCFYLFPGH
Casp7 inh – caspase-7 (human) inhibition, allosteric or competitive. P55210. recombinant caspase-7, Ac-DEVD-AFC fluorescence rate. Potency, µM (titrated, usually from 57.5 µM), inactives show at the top dose activity change, negative = inhibition, hits mostly inhibitors. 0.02% of 75,000 active; active = well fitted inhibition curve with a large enough effect in the main read-out, with a control signal flat, not every such curve was filed as active; inconclusive = small, poorly fitted or top-dose-only effect, or a change in a side signal; note: % of control where 0% means no effect
Target sequence (P55210 24-198 limits assumed): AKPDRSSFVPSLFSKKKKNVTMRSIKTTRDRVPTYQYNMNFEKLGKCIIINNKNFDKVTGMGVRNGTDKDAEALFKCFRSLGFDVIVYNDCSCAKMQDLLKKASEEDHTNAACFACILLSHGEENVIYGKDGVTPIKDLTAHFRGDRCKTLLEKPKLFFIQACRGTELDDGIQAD
Target sequence (P55210 207-303 limits assumed): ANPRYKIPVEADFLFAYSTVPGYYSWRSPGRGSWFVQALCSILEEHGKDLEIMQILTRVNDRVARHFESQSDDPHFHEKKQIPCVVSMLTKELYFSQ
ALOX15B inhib – blocks human 15-lipoxygenase 2 activity; 0.56% of 110,000 active; AID 881; O15296; Potency, µM (doses to about 57.1 µM), inactives show at the highest dose activity change, negative = inhibition, most hits filed as inhibitors; purified 15hLO-2, xylenol orange hydroperoxide absorbance; note: % is set by controls: 0 for no effect and ±100 for the full control effect; nearly all actives have a fitted effect of over 60% in size
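Read-out: hydroperoxide product oxidises ferrous iron, measured as xylenol orange complex via the 573-to-405 nm absorbance ratio after 30 min. Reaction: 50 nM enzyme, 15 min compound preincubation, 45 uM arachidonic acid, 90 min RT, Hepes pH 7.5 with Triton X-100.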
Active calls of the source: *; [ ] = remark or other dose. The list is not random: actives were taken first. Their share in the collection is about 3%. Unless noted, calls come from the whole dose curve; as a rule, active = well fitted curve in the direction sought with a large enough effect; inconclusive = small, poorly fitted or top-dose-only effect, or another doubt; inactive = no such curve, though single readings can be large; an effect the other way counts as inactive or inconclusive. Potency is the fitted concentration of half-maximal effect.

For N=C1Sc2ccccc2C2=NCCCN12 the results were HEK293 cAMP cs 3%, TSHR agonist 0%, 15-hLO inh inconclusive, Caspase-1 inhib 1%, Casp7 inh 0% and ALOX15B inhib 13µM*.
`O=C(Nc1cccc(-c2nnc(-c3ccccc3)o2)c1)C1CCCCC1` gave HEK293 cAMP cs inconclusive, TSHR agonist inconclusive, 15-hLO inh -13%, Caspase-1 inhib 4% and Casp7 inh -1%.
CC1(C)Cc2[nH]c(=S)c(C#N)cc2CO1 was read as ALOX15B inhib 16µM*.
Screening O=C(CSc1ncnc2c1oc1ccccc12)Nc1ccccc1F returned ALOX15B inhib -3%.
For CCOc1ccc(-c2nnc(NC(=O)c3ccc(OCC(C)C)c(OC)c3)o2)cc1 the results were HEK293 cAMP cs 25µM*, TSHR agonist inconclusive, 15-hLO inh 75%, Caspase-1 inhib -4%, Casp7 inh 2% and ALOX15B inhib 42%.
Screening CCCC(c1nnnn1Cc1ccc(OC)cc1)N1CCN(c2ccccc2OC)CC1 (stereo not drawn) returned HEK293 cAMP cs 25µM*, TSHR agonist inconclusive, 15-hLO inh -10%, Caspase-1 inhib 2%, Casp7 inh 0% and ALOX15B inhib 3%.
Screening COc1ccc(C(c2nnnn2CC2CCCO2)N2CCN(c3cccc(C)c3C)CC2)cc1 (stereo not drawn) returned HEK293 cAMP cs 7.9µM*, TSHR agonist inconclusive, 15-hLO inh -28%, Caspase-1 inhib -2%, Casp7 inh -2% and ALOX15B inhib 14%.
`COc1ccc(C(=O)N2CCC[C@@]3(CCN(c4cccc(-c5ccccc5)c4)C3)C2)cc1` gave HEK293 cAMP cs 14%, TSHR agonist 0%, 15-hLO inh 25µM*, Caspase-1 inhib 0%, Casp7 inh -3% and ALOX15B inhib inconclusive.
For Cc1cc(Nc2ccccc2)nc(-c2ccccc2O)n1 the results were HEK293 cAMP cs -14%, TSHR agonist -23%, 15-hLO inh -20%, Caspase-1 inhib -6%, Casp7 inh -10% and ALOX15B inhib 19%.
Screening CCOc1ccccc1-c1ccc(C(=O)O)o1 returned ALOX15B inhib 1%[0.0915 µM].
CC[C@H]1C(O)C[C@H]2CCN3C(=O)CCC[C@H]1[C@H]23 (stereo partly drawn) was read as ALOX15B inhib -5%[0.0915 µM].
CN[C@]1(C)[C@@H]2CC[C@@H](C2)C1(C)C was read as HEK293 cAMP cs -7%, TSHR agonist 4%, 15-hLO inh 8%, Caspase-1 inhib 5%, Casp7 inh -1% and ALOX15B inhib -4%.
`CCOC(=O)N/N=C1/C[C@@H](O)[C@@H](O)[C@@H]2[C@@H]3C(=O)N(C4CCCCC4)C(=O)[C@H]3CC[C@@H]12` gave HEK293 cAMP cs 19%[11.4 µM], TSHR agonist 5%[11.4 µM], 15-hLO inh 17%[11.4 µM], Caspase-1 inhib -1%[11.5 µM] and Casp7 inh -1%[11.5 µM].
Cc1[nH]c(=O)c(C#N)cc1-c1ccc2nccn2c1 was read as 15-hLO inh 14%, Caspase-1 inhib 1%, Casp7 inh 0% and ALOX15B inhib -9%.
CCCCCCCCCCCCCCCC(=O)OCC(NC(=O)C(Cl)Cl)C(O)c1ccc([N+](=O)[O-])cc1 (stereo not drawn) was read as ALOX15B inhib 24%[0.0915 µM].
COc1cccc(-c2cc(C(=O)N3CCCCCC3)no2)c1 was read as HEK293 cAMP cs 17%, 15-hLO inh 1%, Caspase-1 inhib -6%, Casp7 inh -2% and ALOX15B inhib -2%.
Screening CN[C@@H]1[C@H](O[C@H]2[C@H](O[C@H]3[C@H](O)[C@@H](O)[C@H](N=C(N)N)[C@@H](O)[C@@H]3N=C(N)N)O[C@@H](C)[C@]2(O)C=O)O[C@@H](CO)[C@H](O)[C@H]1O returned ALOX15B inhib -3%[0.0915 µM].
For C=C/C(C)=C/[C@]1(C)SC(=O)C(C)=C1O the results were HEK293 cAMP cs 5%, TSHR agonist 5%, 15-hLO inh -4%, Caspase-1 inhib 3%, Casp7 inh -1% and ALOX15B inhib -4%.
For COc1cc2c(cc1OC)[C@H](c1ccccc1)CN(C)CC2 the results were HEK293 cAMP cs 8%, TSHR agonist 13%, 15-hLO inh 0%, Caspase-1 inhib 1%, Casp7 inh 2% and ALOX15B inhib 10%.
CCOC(=O)C1=C(C)Nc2ccc(C)cc2S1 was read as ALOX15B inhib 4µM*.
`O=c1cnc2cnc(Oc3ccccc3)nc2n1CCc1ccccc1` gave HEK293 cAMP cs 1.6µM*, TSHR agonist inconclusive, 15-hLO inh -5%, Caspase-1 inhib -3%, Casp7 inh -6% and ALOX15B inhib -5%.
Cc1cc(NC(=O)CSc2n[nH]c(-c3cccs3)n2)no1 was read as ALOX15B inhib -1%.
For C[C@@H]1C(=O)O[C@H]2[C@@H](O)[C@@]34[C@H]5C[C@H](C(C)(C)C)[C@@]36[C@H](OC(=O)[C@@H]6O)O[C@@]4(C(=O)O5)[C@@]12O the results were HEK293 cAMP cs 6% and TSHR agonist -5%.
`CCN(CC)CCNC(=O)CCCCn1c(=S)[nH]c2c([nH]c3ccc(OC)cc32)c1=O` gave HEK293 cAMP cs -6%, TSHR agonist 11%, 15-hLO inh 13µM*, Caspase-1 inhib 1%, Casp7 inh 1% and ALOX15B inhib -29%.
For C=CCOC(=O)C1=C(C)NC(SC)=C(C#N)C1c1ccc(OCC)cc1 (stereo not drawn) the results were HEK293 cAMP cs 15%, TSHR agonist 0.5µM*, 15-hLO inh inconclusive, Casp7 inh -27% and ALOX15B inhib -9%.
COc1cccc(-c2nc(NC3CCNCC3)c3ccccc3n2)c1 was read as HEK293 cAMP cs -33%, TSHR agonist inconclusive, 15-hLO inh inconclusive, Caspase-1 inhib -3%, Casp7 inh 0% and ALOX15B inhib 50%.
For O=C(OCCOc1ccccc1Cl)c1ccc(-n2cnnn2)cc1 the results were HEK293 cAMP cs 40µM*, TSHR agonist inconclusive, 15-hLO inh -16%, Caspase-1 inhib -5%, Casp7 inh -2% and ALOX15B inhib -10%.
CCOCCOC(=O)C1=C(C)Nc2ccc(C)cc2S1 was read as HEK293 cAMP cs -6%[2.29 µM], TSHR agonist -16%, 15-hLO inh inconclusive, Caspase-1 inhib -3%, Casp7 inh -1% and ALOX15B inhib 16µM*.
CCSc1nnc(-c2cccc(S(=O)(=O)N(CC)CC)c2)n1Cc1ccccc1 was read as HEK293 cAMP cs 16µM*, TSHR agonist inconclusive, 15-hLO inh 14%, Caspase-1 inhib -3%, Casp7 inh -2% and ALOX15B inhib -6%.
COCCOc1ccc(C(F)(F)F)cc1NC(=O)COC(=O)c1c(C)noc1C was read as HEK293 cAMP cs 23%, TSHR agonist 9%, 15-hLO inh -10%, Caspase-1 inhib -1%, Casp7 inh 0% and ALOX15B inhib -4%.
